ChEMBL document CHEMBL5606460, “ASAP - DENV-2 NS2B-NS3 protease fluorescence single point” (2024)
In all, about 2,000 compounds went through this assay and about 110 (5.5%) showed an effect of 50% or more. For the sample, strong results were picked, then their nearest neighbours and some compounds at random.

Molecular target: Genome polyprotein (dengue virus type 2) (UniProt P29990)
[1] = Thailand/16681/1984, Concentration 25.0 uM, Number of replicates 1.0

Compound: O=Cc1ccc(N2CCC(C(=O)Nc3cccc(Br)n3)CC2)cc1
- inhibition [1]: 92.6%

Compound: O=Cc1ccc(N2CCC(C(=O)Nc3ncc(F)cc3Br)CC2)cc1
- inhibition [1]: 10.9%

Compound: O=Cc1ccc(N2CCC(C(=O)Nc3ncc(Br)cc3O)CC2)cc1
- inhibition [1]: 52.8%

Compound: Cc1ccc2cccc(NC(=O)C3CCN(c4ccc(C=O)cc4)CC3)c2n1
- inhibition [1]: 50.9%

Compound: O=Cc1ccc(N2CCC(C(=O)Nc3ccc(Br)cc3O)CC2)cc1
- inhibition [1]: 31.4%

Compound: Cc1c(Br)cccc1NC(=O)C1CCN(c2ccc(C=O)cc2)CC1
- inhibition [1]: 13%

Compound: O=Cc1ccc(N2CCC(C(=O)Nc3cccc(C(F)(F)F)n3)CC2)cc1
- inhibition [1]: 13.5%

Compound: O=Cc1ccc(N2CCC(C(=O)Nc3cccc4ccc(O)cc34)CC2)cc1
- inhibition [1]: 35.2%

Compound: Cc1nc(NC(=O)C2CCN(c3ccc(C=O)cc3)CC2)ccc1Br
- inhibition [1]: 12.1%

Compound: COC(=O)c1cccc(C(=O)Nc2ccncc2C)c1
- inhibition (Thailand/16681/1984, Concentration 49.5 uM, Number of replicates 2.0, Standard deviation 0.22567664905073445 %): -4.08%
- inhibition (Thailand/16681/1984, Concentration 99.01 uM, Number of replicates 2.0, Standard deviation 0.2045809712592737 %): -3.74%
- inhibition (Thailand/16681/1984, Concentration 198.0 uM, Number of replicates 2.0, Standard deviation 1.3054913833669988 %): -2.98%

Compound: C[C@@H](c1ccccc1)N(CC1CC1)C(=O)C1CCN(c2ccc(C=O)cc2)CC1
- inhibition [1]: 13.8%

Compound: O=C(c1csc([C@H]2CCCNC2)n1)N1CC[C@H](c2cccnc2)C1
- inhibition (Thailand/16681/1984, Concentration 49.5 uM, Number of replicates 2.0, Standard deviation 1.7251582592894925 %): -0.499%
- inhibition (Thailand/16681/1984, Concentration 99.01 uM, Number of replicates 2.0, Standard deviation 2.248532513594862 %): 1.01%
- inhibition (Thailand/16681/1984, Concentration 198.0 uM, Number of replicates 2.0, Standard deviation 1.6393165928155962 %): 2.41%

Compound: NS(=O)(=O)c1cccc(CN2CC[C@H](c3c[nH]c4ccccc34)C2)c1
- inhibition (Thailand/16681/1984, Concentration 49.5 uM, Number of replicates 2.0, Standard deviation 1.1633260593891446 %): -1.78%
- inhibition (Thailand/16681/1984, Concentration 99.01 uM, Number of replicates 2.0, Standard deviation 1.588607527736017 %): 0.04%
- inhibition (Thailand/16681/1984, Concentration 198.0 uM, Number of replicates 2.0, Standard deviation 1.7864683947344713 %): 2.15%

Compound: Cc1cc(CO)c2cccc(CC(=O)Nc3nonc3C(N)=O)c2n1
- inhibition (Thailand/16681/1984, Concentration 49.95 uM, Number of replicates 2.0, Standard deviation 0.10454576349345478 %): 97.1%
- inhibition (Thailand/16681/1984, Concentration 99.9 uM, Number of replicates 2.0, Standard deviation 0.006921524049853062 %): 99%

Compound: Cc1cc(CO)c2cccc(Cc3ccccc3NC(=O)Cc3cccc(CN)c3)c2n1
- inhibition (Thailand/16681/1984, Concentration 49.95 uM, Number of replicates 2.0, Standard deviation 1.4858035354408357 %): -0.82%
- inhibition (Thailand/16681/1984, Concentration 99.9 uM, Number of replicates 2.0, Standard deviation 1.2081673980721888 %): 5.26%

Compound: Cc1cc(CO)c2cccc(Cc3ccccc3C(=O)Nc3cccc(C(N)=O)c3)c2n1
- inhibition (Thailand/16681/1984, Concentration 49.95 uM, Number of replicates 2.0, Standard deviation 0.1803817681308647 %): 4.23%
- inhibition (Thailand/16681/1984, Concentration 99.9 uM, Number of replicates 2.0, Standard deviation 0.18828716821235608 %): 9.06%

Compound: Cc1cc(CO)c2cccc(Nc3nonc3C(N)=O)c2n1
- inhibition (Thailand/16681/1984, Concentration 49.95 uM, Number of replicates 2.0, Standard deviation 1.5271718368293243 %): 11%
- inhibition (Thailand/16681/1984, Concentration 99.9 uM, Number of replicates 2.0, Standard deviation 3.697399383401008 %): 23.8%

Compound: Cc1cc(CO)c2cccc(Cc3ccccc3C(=O)Nc3nonc3C(N)=O)c2n1
- inhibition (Thailand/16681/1984, Concentration 49.95 uM, Number of replicates 2.0, Standard deviation 0.20481615067396447 %): 9.42%
- inhibition (Thailand/16681/1984, Concentration 99.9 uM, Number of replicates 2.0, Standard deviation 0.252245853764608 %): 28.4%

Compound: Cc1cc(CO)c2cccc(CC(=O)Nc3cccc(C(N)=O)c3)c2n1
- inhibition (Thailand/16681/1984, Concentration 49.95 uM, Number of replicates 2.0, Standard deviation 0.3351031861891448 %): 71.5%
- inhibition (Thailand/16681/1984, Concentration 99.9 uM, Number of replicates 2.0, Standard deviation 0.3101738310571331 %): 94.2%

Compound: Cc1cc(CO)c2cccc(Cc3cccc(C(=O)Nc4nonc4C(N)=O)c3)c2n1
- inhibition (Thailand/16681/1984, Concentration 49.95 uM, Number of replicates 2.0, Standard deviation 1.9942580477177279 %): 23.4%
- inhibition (Thailand/16681/1984, Concentration 99.9 uM, Number of replicates 2.0, Standard deviation 1.5142007227316114 %): 73%

Compound: Cc1cc(CO)c2cccc(Cc3cccc(C(=O)Nc4cc(O)[nH]n4)c3)c2n1
- inhibition (Thailand/16681/1984, Concentration 49.95 uM, Number of replicates 2.0, Standard deviation 1.1139101860624252 %): 16.1%
- inhibition (Thailand/16681/1984, Concentration 99.9 uM, Number of replicates 2.0, Standard deviation 0.5605490390974336 %): 35%

Compound: Cc1cc(CO)c2cccc(Cc3cccc(C(=O)Nc4cccc(C(N)=O)c4)c3)c2n1
- inhibition (Thailand/16681/1984, Concentration 49.95 uM, Number of replicates 2.0, Standard deviation 0.8487279472032775 %): 0.063%
- inhibition (Thailand/16681/1984, Concentration 99.9 uM, Number of replicates 2.0, Standard deviation 0.25943340872226184 %): 4.4%

Compound: O=Cc1ccc(N2CCC(C(=O)NCc3ccc(C(F)(F)F)nc3)CC2)cc1
- inhibition [1]: 14.9%

Compound: CC(C)(CO)NC(=O)c1cc(Cl)cc(OCc2ccccn2)c1
- inhibition (Thailand/16681/1984, Concentration 49.5 uM, Number of replicates 2.0, Standard deviation 3.9117339361958243 %): -3.57%
- inhibition (Thailand/16681/1984, Concentration 99.01 uM, Number of replicates 2.0, Standard deviation 3.9139588683287148 %): -3.56%
- inhibition (Thailand/16681/1984, Concentration 198.0 uM, Number of replicates 2.0, Standard deviation 3.978479645326132 %): -2.33%

Compound: O=Cc1ccc(N2CCC(C(=O)N3CCS[C@H]3c3ccc([N+](=O)[O-])cc3)CC2)cc1
- inhibition [1]: 10.8%

Compound: CNC(=O)c1cc(Cl)ccc1NS(=O)(=O)c1ccc(Cn2cncn2)cc1
- inhibition (Thailand/16681/1984, Concentration 49.5 uM, Number of replicates 2.0, Standard deviation 0.7766096317793165 %): -1.89%
- inhibition (Thailand/16681/1984, Concentration 99.01 uM, Number of replicates 2.0, Standard deviation 1.2995063622910579 %): -0.333%
- inhibition (Thailand/16681/1984, Concentration 198.0 uM, Number of replicates 2.0, Standard deviation 1.6197418261994996 %): 2.7%

Compound: CS(=O)(=O)N1CCC(NC(=O)C2CCN(c3ccc(C=O)cc3)CC2)CC1
- inhibition [1]: 12%

Compound: O=Cc1ccc(N2CCC(C(=O)Nc3ncnc(Cl)c3Cl)CC2)cc1
- inhibition [1]: 10.5%

Compound: C=CCN(Cc1cccc(OC)c1)C(=O)C1CCN(c2ccc(C=O)cc2)CC1
- inhibition [1]: 13.3%

Compound: Cc1ccc(NC(=O)C2CCN(c3ccc(C=O)cc3)CC2)cc1I
- inhibition [1]: 9.87%
